Source: PubChem BioAssay AID1159580 (chemical genetic matrix, 2015)
Screen size: about 5,500 compounds; about 2,000 (36%) were called active. Roughly 18% stayed inconclusive and do not appear here. Rule as the data show it: active = normalized growth mostly below about 0.91 (no sharp cut-off); inconclusive = no clear call, values can overlap the other calls; inactive = mostly above about 0.92. The list shows a part of the results.

Assay: chemical genetic growth profiling, strain panel (AID 1159580);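 also: tested at 20 µM; growth read once vehicle control cultures reached saturation at 30 °C; 1 = growth at the plate median or of vehicle wells; lower values mean less growth of the strain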
Settings: growth OD

Measured: normalized growth

COc1cccc(OC)c1C(=O)N[C@@H]1C(=O)N2[C@@H]1SC(C)(C)[C@@H]2C(=O)O
inactive: S. cerevisiae deletion strains, locus YJR066W, strain TOR1, stronger effect = lower value 0.974 | S. cerevisiae deletion strains, locus YJR075W, strain HOC1, stronger effect = lower value 0.998 | S. cerevisiae deletion strains, locus YKL009W, strain mrt4, stronger effect = lower value 0.946 | S. cerevisiae deletion strains, locus YKL068W, stronger effect = lower value 0.975 | S. cerevisiae deletion strains, locus YKL085W, strain MDH1 (second series), stronger effect = lower value 0.986 | S. cerevisiae deletion strains, locus YKL085W, strain MDH1, stronger effect = lower value 0.986 | S. cerevisiae deletion strains, locus YKL160W, strain elf1, stronger effect = lower value 0.978 | S. cerevisiae deletion strains, locus YKR001C, strain vps1, stronger effect = lower value 0.973 | S. cerevisiae deletion strains, locus YKR026C, strain gcn3, stronger effect = lower value 1 | S. cerevisiae deletion strains, locus YKR091W, strain srl3, stronger effect = lower value 1 | S. cerevisiae deletion strains, locus YLL001W, strain dnm1, stronger effect = lower value 0.963 | S. cerevisiae deletion strains, locus YLL026W, stronger effect = lower value 0.993 | S. cerevisiae deletion strains, locus YLL041C, strain sdh2, stronger effect = lower value 0.994 | S. cerevisiae deletion strains, locus YLR027C, strain aat2, stronger effect = lower value 0.995 | S. cerevisiae deletion strains, locus YLR039C, strain RIC1, stronger effect = lower value 1 | S. cerevisiae deletion strains, locus YLR058C, strain SHM2, stronger effect = lower value 1.01 | S. cerevisiae deletion strains, locus YLR102C, strain apc9, stronger effect = lower value 0.985 | S. cerevisiae deletion strains, locus YLR113W, strain HOG1, stronger effect = lower value 0.982 | S. cerevisiae deletion strains, locus YLR221C, strain rsa3, stronger effect = lower value 1 | S. cerevisiae deletion strains, locus YLR258W, strain gsy2, stronger effect = lower value 0.999 | S. cerevisiae deletion strains, locus YLR262C, strain YPT6 (second series), stronger effect = lower value 1 | S. cerevisiae deletion strains, locus YLR262C, strain YPT6, stronger effect = lower value 1.03 | S. cerevisiae deletion strains, locus YLR268W, strain sec22, stronger effect = lower value 0.993 | S. cerevisiae deletion strains, locus YLR320W, strain mms22, stronger effect = lower value 0.986 | S. cerevisiae deletion strains, locus YLR330W, strain CHS5, stronger effect = lower value 0.993 | S. cerevisiae deletion strains, locus YLR342W, strain FKS1 (second series), stronger effect = lower value 1.03 | S. cerevisiae deletion strains, locus YLR342W, strain FKS1, stronger effect = lower value 0.988 | S. cerevisiae deletion strains, locus YLR357W, strain rsc2, stronger effect = lower value 0.994 | S. cerevisiae deletion strains, locus YLR370C, strain arc18, stronger effect = lower value 1.01 | S. cerevisiae deletion strains, locus YLR371W, strain rom2, stronger effect = lower value 0.993 | S. cerevisiae deletion strains, locus YLR384C, strain iki3, stronger effect = lower value 0.991 | S. cerevisiae deletion strains, locus YLR418C, strain cdc73, stronger effect = lower value 0.996 | S. cerevisiae deletion strains, locus YML016C, strain PPZ1, stronger effect = lower value 1 | S. cerevisiae deletion strains, locus YML032C, strain rad52, stronger effect = lower value 0.991 | S. cerevisiae deletion strains, locus YML120C, strain ndi1, stronger effect = lower value 0.992 | S. cerevisiae deletion strains, locus YML124C, strain tub3, stronger effect = lower value 0.991 | S. cerevisiae deletion strains, locus YMR058W, strain fet3, stronger effect = lower value 1 | S. cerevisiae deletion strains, locus YMR078C, strain ctf18, stronger effect = lower value 0.995 | S. cerevisiae deletion strains, locus YMR125W, strain sto1, stronger effect = lower value 1.02 | S. cerevisiae deletion strains, locus YMR129W, stronger effect = lower value 0.992 | S. cerevisiae deletion strains, locus YMR205C, strain PFK2, stronger effect = lower value 0.991 | S. cerevisiae deletion strains, locus YMR223W, strain ubp8, stronger effect = lower value 1.01 | S. cerevisiae deletion strains, locus YMR231W, strain pep5, stronger effect = lower value 0.997 | S. cerevisiae deletion strains, locus YMR263W, strain SAP30, stronger effect = lower value 0.972 | S. cerevisiae deletion strains, locus YMR307W, strain GAS1, stronger effect = lower value 1.25 | S. cerevisiae deletion strains, locus YNL067W, strain RPL9B, stronger effect = lower value 0.962 | S. cerevisiae deletion strains, locus YNL071W, strain lat1, stronger effect = lower value 1 | S. cerevisiae deletion strains, locus YNL128W, strain TEP1, stronger effect = lower value 0.974 | S. cerevisiae deletion strains, locus YNL153C, strain GIM3, stronger effect = lower value 1.01 | S. cerevisiae deletion strains, locus YNL183C, strain NPR1, stronger effect = lower value 0.971 | S. cerevisiae deletion strains, locus YNL209W, strain ssb2, stronger effect = lower value 1.01 | S. cerevisiae deletion strains, locus YNL233W, strain BNI4, stronger effect = lower value 1.01 | S. cerevisiae deletion strains, locus YNL248C, strain rpa49, stronger effect = lower value 1.01 | S. cerevisiae deletion strains, locus YNL250W, strain rad50, stronger effect = lower value 0.921 | S. cerevisiae deletion strains, locus YNL271C, strain bni1, stronger effect = lower value 0.991 | S. cerevisiae deletion strains, locus YNL298W, strain CLA4, stronger effect = lower value 0.98 | S. cerevisiae deletion strains, locus YNL307C, strain MCK1, stronger effect = lower value 1 | S. cerevisiae deletion strains, locus YNL322C, strain KRE1 (second series), stronger effect = lower value 1.01 | S. cerevisiae deletion strains, locus YNL322C, strain KRE1, stronger effect = lower value 1 | S. cerevisiae deletion strains, locus YNR049C, strain mso1, stronger effect = lower value 0.995 | S. cerevisiae deletion strains, locus YNR052C, strain pop2, stronger effect = lower value 0.987 | S. cerevisiae deletion strains, locus YOL006C, strain TOP1, stronger effect = lower value 1.01 | S. cerevisiae deletion strains, locus YOL012C, strain htz1 0.716 | S. cerevisiae deletion strains, locus YOR001W, strain rrp6, stronger effect = lower value 0.99 | S. cerevisiae deletion strains, locus YOR061W, strain CKA2, stronger effect = lower value 1 | S. cerevisiae deletion strains, locus YOR069W, strain VPS5, stronger effect = lower value 0.999 | S. cerevisiae deletion strains, locus YOR070C, strain gyp1, stronger effect = lower value 1.01 | S. cerevisiae deletion strains, locus YOR080W, strain dia2, stronger effect = lower value 0.99 | S. cerevisiae deletion strains, locus YOR083W, strain WHI5, stronger effect = lower value 0.95 | S. cerevisiae deletion strains, locus YOR106W, strain vam3, stronger effect = lower value 0.994 | S. cerevisiae deletion strains, locus YOR136W, strain idh2, stronger effect = lower value 0.992 | S. cerevisiae deletion strains, locus YOR144C, strain elg1, stronger effect = lower value 0.989 | S. cerevisiae deletion strains, locus YOR184W, strain ser1, stronger effect = lower value 0.996 | S. cerevisiae deletion strains, locus YOR231W, strain MKK1, stronger effect = lower value 0.988 | S. cerevisiae deletion strains, locus YOR265W, strain rbl2, stronger effect = lower value 1 | S. cerevisiae deletion strains, locus YOR270C, strain vph1, stronger effect = lower value 1 | S. cerevisiae deletion strains, locus YOR290C, strain snf2, stronger effect = lower value 1 | S. cerevisiae deletion strains, locus YOR316C, strain cot1, stronger effect = lower value 0.977 | S. cerevisiae deletion strains, locus YPL051W, strain arl3, stronger effect = lower value 0.989 | S. cerevisiae deletion strains, locus YPL055C, strain LGE1, stronger effect = lower value 0.968 | S. cerevisiae deletion strains, locus YPL078C, strain atp4, stronger effect = lower value 0.97 | S. cerevisiae deletion strains, locus YPL106C, strain sse1, stronger effect = lower value 1.03 | S. cerevisiae deletion strains, locus YPL240C, strain hsp82, stronger effect = lower value 0.999 | S. cerevisiae deletion strains, locus YPL241C, strain CIN2, stronger effect = lower value 1 | S. cerevisiae deletion strains, locus YPL256C, strain CLN2, stronger effect = lower value 1.06 | S. cerevisiae deletion strains, locus YPR141C, strain kar3, stronger effect = lower value 0.972 | S. cerevisiae deletion strains, locus YPR163C, strain tif3, stronger effect = lower value 0.987 | S. cerevisiae deletion strains, locus YPR167C, strain met16, stronger effect = lower value 0.979 | S. cerevisiae deletion strains, strain wtn01, stronger effect = lower value 1.01 | S. cerevisiae strains, strain wild type, stronger effect = lower value 1
